# In all, about 5,500 compounds went through this assay and about 2,000 (36%) were called active. Roughly 18% stayed inconclusive and do not appear here. Rule as the data show it: active = normalized growth mostly below about 0.91 (no sharp cut-off); inconclusive = no clear call, values can overlap the other calls; inactive = mostly above about 0.92. This is one part of the list. Where a SMILES comes first, the peptide text is derived from it. The star is where a group is joined. Cbz = O=C(OCc1ccccc1)*
# Assay: chemical genetic growth profiling, strain panel (AID 1159580);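 also: tested at 20 µM; growth read once vehicle control cultures reached saturation at 30 °C; 1 = growth at the plate median or of vehicle wells; lower values mean less growth of the strain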
# Details: S. cerevisiae deletion strains, growth OD
# [1] = locus YAL040C, strain CLN3, hits give low values
# [2] = locus YCL061C, strain MRC1 (second series), hits give low values
# [3] = locus YDR363W, strain ESC2, hits give low values
# [4] = locus YER002W, strain NOP16, hits give low values
# [5] = locus YMR263W, strain SAP30, hits give low values
# [6] = locus YMR307W, strain GAS1, hits give low values
# [7] = locus YNL175C, strain NOP13, hits give low values
# [8] = locus YNL197C, strain WHI3, hits give low values
# [9] = locus YNL224C, strain SQS1, hits give low values
# [10] = locus YNL322C, strain KRE1, hits give low values
# [11] = locus YOR083W, strain WHI5 (second series), hits give low values
# [12] = locus YHR030C, strain SLT2, hits give low values
# [13] = locus YHR079C, strain IRE1, hits give low values
# [14] = locus YJL095W, strain BCK1, hits give low values
# [15] = locus YJR066W, strain TOR1, hits give low values
# [16] = locus YLR113W, strain HOG1, hits give low values
# [17] = locus YNL183C, strain NPR1, hits give low values
# [18] = locus YOR231W, strain MKK1, hits give low values
# [19] = locus YPL256C, strain CLN2, hits give low values
structure (smiles),measurement,setting,value
CC(C)[C@H](NC(=O)OCc1ccccc1)C(=O)N[C@H](C=O)Cc1ccccc1 (Cbz-Val-Phe-aldehyde),normalized growth,[1],0.961 (inactive)
same,normalized growth,[2],1 (inactive)
same,normalized growth,[3],1.04 (inactive)
same,normalized growth,[4],0.993 (inactive)
same,normalized growth,[5],0.976 (inactive)
same,normalized growth,[6],1.02 (inactive)
same,normalized growth,[7],0.969 (inactive)
same,normalized growth,[8],0.969 (inactive)
same,normalized growth,[9],0.996 (inactive)
same,normalized growth,[10],1 (inactive)
same,normalized growth,[11],0.997 (inactive)
COC(=O)[C@H](Cc1ccccc1)NC(=O)[C@@H](N)CC(=O)O (H-Asp-Phe-OMe),normalized growth,"locus YAL021C, strain ccr4, hits give low values",1.01 (inactive)
same,normalized growth,"locus YAL026C, strain drs2, hits give low values",1.01 (inactive)
same,normalized growth,"locus YAL030W, strain snc1, hits give low values",1 (inactive)
same,normalized growth,"locus YBL061C, strain skt5, hits give low values",1.02 (inactive)
same,normalized growth,"locus YBR009C, strain hhf1, hits give low values",1.02 (inactive)
same,normalized growth,"locus YBR023C, strain chs3, hits give low values",1.02 (inactive)
same,normalized growth,"locus YBR171W, strain sec66, hits give low values",1.02 (inactive)
same,normalized growth,"locus YBR231C, strain swc5, hits give low values",1.03 (inactive)
same,normalized growth,"locus YBR279W, strain paf1, hits give low values",1.02 (inactive)
same,normalized growth,"locus YCL011C, strain gbp2, hits give low values",1.02 (inactive)
same,normalized growth,"locus YCL016C, strain dcc1, hits give low values",1.01 (inactive)
same,normalized growth,"locus YCL061C, strain MRC1, hits give low values",1.01 (inactive)
same,normalized growth,"locus YCL069W, strain vba3, hits give low values",1.02 (inactive)
same,normalized growth,"locus YCR088W, strain abp1, hits give low values",1.01 (inactive)
same,normalized growth,"locus YDL005C, strain med2, hits give low values",1 (inactive)
same,normalized growth,"locus YDL040C, strain nat1, hits give low values",1.01 (inactive)
same,normalized growth,"locus YDR001C, strain nth1, hits give low values",1.02 (inactive)
same,normalized growth,"locus YDR069C, strain doa4, hits give low values",1.02 (inactive)
same,normalized growth,"locus YDR137W, strain rgp1, hits give low values",1.01 (inactive)
same,normalized growth,"locus YDR159W, strain sac3, hits give low values",1.02 (inactive)
same,normalized growth,"locus YDR195W, strain ref2",1.01 (inactive)
same,normalized growth,"locus YDR297W, strain sur2, hits give low values",1.02 (inactive)
same,normalized growth,"locus YDR334W, strain swr1, hits give low values",1.01 (inactive)
same,normalized growth,"locus YDR335W, strain msn5, hits give low values",1.02 (inactive)
same,normalized growth,"locus YDR392W, strain spt3, hits give low values",0.958 (inactive)
same,normalized growth,"locus YEL003W, strain gim4, hits give low values",1.02 (inactive)
same,normalized growth,"locus YEL037C, strain rad23, hits give low values",1.02 (inactive)
same,normalized growth,"locus YEL061C, strain CIN8 (second series), hits give low values",1.01 (inactive)
same,normalized growth,"locus YER015W, strain faa2, hits give low values",1.01 (inactive)
same,normalized growth,"locus YER016W, strain bim1, hits give low values",1.01 (inactive)
same,normalized growth,"locus YER111C, strain swi4, hits give low values",1.02 (inactive)
same,normalized growth,"locus YER155C, strain BEM2 (second series), hits give low values",1.03 (inactive)
same,normalized growth,"locus YFR010W, strain ubp6, hits give low values",1.02 (inactive)
same,normalized growth,"locus YGL167C, strain pmr1, hits give low values",1.02 (inactive)
same,normalized growth,"locus YGL173C, strain kem1, hits give low values",1.01 (inactive)
same,normalized growth,"locus YGL227W, strain vid30, hits give low values",1.02 (inactive)
same,normalized growth,"locus YGL240W, strain doc1, hits give low values",1.04 (inactive)
same,normalized growth,"locus YGL253W, strain hxk2, hits give low values",1 (inactive)
same,normalized growth,"locus YHR013C, strain ard1, hits give low values",1.01 (inactive)
same,normalized growth,"locus YHR027C, strain rpn1, hits give low values",1.02 (inactive)
same,normalized growth,[12],1.02 (inactive)
same,normalized growth,[13],1.02 (inactive)
same,normalized growth,"locus YHR142W, strain chs7, hits give low values",1.01 (inactive)
same,normalized growth,"locus YJL092W, strain hpr5, hits give low values",1.02 (inactive)
same,normalized growth,"locus YJL095W, strain BCK1 (second series), hits give low values",1.02 (inactive)
same,normalized growth,[14],0.978 (inactive)
same,normalized growth,"locus YJL115W, strain asf1, hits give low values",1.02 (inactive)
same,normalized growth,"locus YJL129C, strain trk1, hits give low values",1.01 (inactive)
same,normalized growth,"locus YJL154C, strain vps35, hits give low values",1.02 (inactive)
same,normalized growth,"locus YJL164C, strain tpk1, hits give low values",0.999 (inactive)
same,normalized growth,"locus YJL166W, strain qcr8, hits give low values",1.03 (inactive)
same,normalized growth,[15],0.961 (inactive)
same,normalized growth,"locus YKL160W, strain elf1, hits give low values",1.02 (inactive)
same,normalized growth,"locus YKR026C, strain gcn3, hits give low values",1.02 (inactive)
same,normalized growth,"locus YKR091W, strain srl3, hits give low values",1.02 (inactive)
same,normalized growth,"locus YLL001W, strain dnm1, hits give low values",1.01 (inactive)
same,normalized growth,"locus YLL026W, hits give low values",1.02 (inactive)
same,normalized growth,"locus YLL041C, strain sdh2, hits give low values",1.02 (inactive)
same,normalized growth,"locus YLR027C, strain aat2, hits give low values",1.02 (inactive)
same,normalized growth,[16],0.969 (inactive)
same,normalized growth,"locus YLR221C, strain rsa3, hits give low values",0.998 (inactive)
same,normalized growth,"locus YLR258W, strain gsy2, hits give low values",1.02 (inactive)
same,normalized growth,"locus YLR262C, strain YPT6 (second series), hits give low values",1.02 (inactive)
same,normalized growth,"locus YLR320W, strain mms22, hits give low values",1.01 (inactive)
same,normalized growth,"locus YLR342W, strain FKS1, hits give low values",1.03 (inactive)
same,normalized growth,"locus YLR357W, strain rsc2, hits give low values",1.03 (inactive)
same,normalized growth,"locus YLR370C, strain arc18, hits give low values",1.01 (inactive)
same,normalized growth,"locus YLR384C, strain iki3, hits give low values",1.02 (inactive)
same,normalized growth,"locus YML120C, strain ndi1, hits give low values",1.01 (inactive)
same,normalized growth,"locus YMR058W, strain fet3, hits give low values",1.02 (inactive)
same,normalized growth,"locus YMR125W, strain sto1, hits give low values",1.01 (inactive)
same,normalized growth,"locus YMR129W, hits give low values",1.02 (inactive)
same,normalized growth,"locus YMR205C, strain PFK2, hits give low values",1.02 (inactive)
same,normalized growth,"locus YMR231W, strain pep5, hits give low values",1.03 (inactive)
same,normalized growth,"locus YNL071W, strain lat1, hits give low values",1.02 (inactive)
same,normalized growth,[17],0.96 (inactive)
same,normalized growth,"locus YNL209W, strain ssb2, hits give low values",1.01 (inactive)
same,normalized growth,"locus YNL248C, strain rpa49, hits give low values",1 (inactive)
same,normalized growth,"locus YNL322C, strain KRE1 (second series), hits give low values",1.02 (inactive)
same,normalized growth,"locus YNR049C, strain mso1, hits give low values",1.02 (inactive)
same,normalized growth,"locus YOR001W, strain rrp6, hits give low values",1.01 (inactive)
same,normalized growth,"locus YOR070C, strain gyp1, hits give low values",1.01 (inactive)
same,normalized growth,"locus YOR080W, strain dia2, hits give low values",1.02 (inactive)
same,normalized growth,"locus YOR083W, strain WHI5, hits give low values",1.02 (inactive)
same,normalized growth,"locus YOR106W, strain vam3, hits give low values",1.03 (inactive)
same,normalized growth,[18],1.02 (inactive)
same,normalized growth,"locus YOR265W, strain rbl2, hits give low values",1.01 (inactive)
same,normalized growth,"locus YOR270C, strain vph1, hits give low values",1.05 (inactive)
same,normalized growth,"locus YOR290C, strain snf2, hits give low values",0.995 (inactive)
same,normalized growth,"locus YPL051W, strain arl3, hits give low values",1.03 (inactive)
same,normalized growth,"locus YPL078C, strain atp4, hits give low values",1.02 (inactive)
same,normalized growth,"locus YPL106C, strain sse1, hits give low values",1.03 (inactive)
same,normalized growth,"locus YPL240C, strain hsp82, hits give low values",1.01 (inactive)
same,normalized growth,[19],1.02 (inactive)
Cc1ccc(S(=O)(=O)N[C@@H](Cc2ccccc2)C(=O)CCl)cc1,normalized growth,[1],0.932 (inactive)
same,normalized growth,[2],0.987 (inactive)
same,normalized growth,"locus YDR150W, strain NUM1, hits give low values",0.998 (inactive)
same,normalized growth,[3],1 (inactive)
same,normalized growth,[4],0.904 (active)
same,normalized growth,"locus YJR075W, strain HOC1, hits give low values",0.959 (inactive)
same,normalized growth,[5],0.993 (inactive)
same,normalized growth,[6],0.896 (active)
same,normalized growth,"locus YNL128W, strain TEP1, hits give low values",0.955 (inactive)
same,normalized growth,[7],0.902 (active)
same,normalized growth,[8],0.892 (active)
same,normalized growth,[9],0.954 (inactive)
same,normalized growth,[10],1.01 (inactive)
same,normalized growth,[11],0.957 (inactive)
same,normalized growth,"locus YPL055C, strain LGE1, hits give low values",0.983 (inactive)
CC(=O)NC(Cc1ccccc1)C(=O)O (stereo not drawn),normalized growth,[12],0.979 (inactive)
same,normalized growth,[13],0.984 (inactive)
same,normalized growth,[14],0.985 (inactive)
same,normalized growth,[15],0.91 (inactive)
same,normalized growth,[16],1.02 (inactive)
same,normalized growth,[17],0.89 (inactive)
same,normalized growth,[18],0.997 (inactive)
same,normalized growth,[19],0.984 (inactive)

# — PubChem BioAssay AID1159580 (chemical genetic matrix, 2015)
